According to PubChem BioAssay (EPA / NIEHS):
The source made the active and inactive calls. Rule for the calls: active = hit-call score of the fitted dose curve at least 0.9, where 1 is the maximum; inactive = score below 0.9.

Each compound was assayed on TIMP metallopeptidase inhibitor 2 (TIMP2), TIMP2 (gene 7077) (assay: BSK_KF3CT_TIMP2: BioMAP Diversity Plus: KF3CT Assay for TIMP metallopeptidase inhibitor 2 (TIMP2) Biomarker Activity (AID 2283071)). Conditions: primary human keratinocytes with fibroblasts; actives raise or lower the signal.
Summary of the method: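 Keratinocyte–fibroblast co-culture, 24 h exposure; TIMP-2 ELISA, DMSO-normalised bidirectional fit. Parallel SRB (0.1%, TCA-fixed, 560 nm) total-protein staining gauges cytotoxicity.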

SMILES	outcome	AC50
CC1(C)C(=O)N(Cl)C(=O)N1Cl	inactive	–
CCCCN1C(=O)[C@@H]([C@H](O)C2CCCCC2)NC(=O)C12CCN(Cc1ccc(Oc3ccc(C(=O)O)cc3)cc1)CC2	inactive	–
Nc1ccn([C@@H]2O[C@H](CO)[C@@H](O)[C@@H]2O)c(=O)n1	inactive	–
c1ccc2cc3ccccc3cc2c1	inactive	–
Cc1nccn1-c1ccc(Sc2cccc(C3(C(N)=O)CCOCC3)c2)cc1	inactive	–
CCn1nc(C)c2c1C(=O)NCC(c1ccc(O)cc1)=N2	inactive	–
CCCCCCCCN(C)C	inactive	–
CCCCCCOC(=O)CC(CC(=O)OCCCCCC)(OC(=O)CCC)C(=O)OCCCCCC	inactive	–
O=S(=O)(O)c1ccc(N=Nc2c(O)ccc3cc(S(=O)(=O)O)ccc23)cc1	inactive	–
COc1cc(C(C)C)c2c(c1)S(=O)(=O)N(COc1cc(=O)n3cccc(OCCN4CCCCC4)c3n1)C2=O	inactive	–
CCc1cccc(CC)c1N	inactive	–
NC(=O)NN=Cc1ccc([N+](=O)[O-])o1	inactive	–
OCCOCCOCCO	inactive	–
Cc1ccc(S(=O)(=O)NC(=O)NN2CCCCCC2)cc1	inactive	–
OC(CCl)CCl	inactive	–
Cn1cc[nH]c1=S	inactive	–
CNC(C)=O	inactive	–
O=C(O)c1ccc2c(c1)nc(C(=O)NC1CCN(C3CC3)CC1)n2Cc1cc(-c2ccc(Cl)s2)on1	inactive	–
CCCOc1ccc(S(=O)(=O)N2CCN(CC)CC2)cc1-c1nc2c(CC)n(Cc3ccccn3)nc2c(=O)[nH]1	inactive	–
c1ccc(C(O[C@@H]2CCCN(CCc3ccc4c(c3)OCO4)C2)c2ccccc2)cc1	–	3.97 µM (active)
OCC(CO)(CO)CO	inactive	–
Cc1cccc(O)c1C	inactive	–
c1ccc2c(c1)-c1cccc3c1c-2cc1ccccc13	inactive	–
OCc1ccccc1	inactive	–
S=P(N1CC1)(N1CC1)N1CC1	inactive	–
COS(C)(=O)=O	inactive	–
OC[C@H]1O[C@@H]2O[C@H]3[C@H](O)[C@@H](O)[C@@H](O[C@H]4[C@H](O)[C@@H](O)[C@@H](O[C@H]5[C@H](O)[C@@H](O)[C@@H](O[C@H]6[C@H](O)[C@@H](O)[C@@H](O[C@H]7[C@H](O)[C@@H](O)[C@@H](O[C@H]1[C@H](O)[C@H]2O)O[C@@H]7CO)O[C@@H]6CO)O[C@@H]5CO)O[C@@H]4CO)O[C@@H]3CO	inactive	–
